# Experimental data from PubChem BioAssay.
# The source made the active and inactive calls. How the calls were made is not given here.
# Target: Pantothenate synthetase (Mycobacterium tuberculosis (strain ATCC 25618 / H37Rv)) (UniProt P9WIL5)
# Assay: Recombinant Mtb pantothenate synthetase (PanC) inhibitors, coupled enzyme, confirmatory (AID 375);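 further: 0% = full reaction with vehicle and 100% = no enzyme background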
# Settings: coupled enzyme assay; at 10 µM, hits give high values
# Chain of Pantothenate synthetase (Mycobacterium tuberculosis (strain ATCC 25618 / H37Rv)) (P9WIL5 whole entry, looked up): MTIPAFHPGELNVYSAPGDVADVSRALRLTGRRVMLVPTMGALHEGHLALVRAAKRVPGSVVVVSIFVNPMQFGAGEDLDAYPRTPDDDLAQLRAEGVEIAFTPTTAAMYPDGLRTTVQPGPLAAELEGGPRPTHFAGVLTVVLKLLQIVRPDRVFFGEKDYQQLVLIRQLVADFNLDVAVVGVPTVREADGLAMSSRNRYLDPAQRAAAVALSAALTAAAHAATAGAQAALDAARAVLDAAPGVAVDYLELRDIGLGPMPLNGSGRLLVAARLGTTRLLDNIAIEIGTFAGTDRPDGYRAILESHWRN
row,SMILES,inhibition
1,Cc1nc2ncnn2c(N2CCC(C(=O)NCC3CCCO3)CC2)c1Cc1ccccc1 (stereo not given),0% (inactive)
2,O=C(COc1ccc(=O)n(-c2ccccc2)n1)Nc1ccccc1,0% (inactive)
3,CC(=O)Nc1ccc(S(=O)(=O)Nc2nc3ccccc3nc2N2CCCC2)cc1,8% (inactive)
4,CC(C)CCNC(=O)NC(=O)CSc1nnc(COc2ccccc2Cl)o1,7% (inactive)
5,CC1CC(C)CN(c2ncnc3c2cnn3-c2ccc(Cl)cc2)C1 (stereo not given),1% (inactive)
6,CC1(C)CC(=O)C(C(=O)CCCCC(=O)C2C(=O)CC(C)(C)CC2=O)C(=O)C1,0% (inactive)
7,O=C(CSc1ncn[nH]1)c1ccco1,0% (inactive)
8,O=C(COc1ccc(S(=O)(=O)N2CCCC2)cc1Cl)NC1CC1,8% (inactive)
9,c1coc(CN(Cc2cccs2)Cc2nnnn2C2CCCCC2)c1,0% (inactive)
10,CCCn1c(C)cc(C(=O)COc2ncnc3sccc23)c1C,4% (inactive)
11,Cc1ccc(-c2noc(CN3C(C)CCCC3C)n2)cc1 (stereo not given),0% (inactive)
12,COc1cc2nc(N3CCN(C(=O)c4ccco4)CC3)nc(N)c2cc1OC,2% (inactive)
13,COc1ccc(C2C(C(=O)N3CCCC3)c3cc(OC)c(OC)cc3C(=O)N2C)cc1 (stereo not given),0% (inactive)
14,Cc1cc(C)n(CCCNC(=O)c2ccc(S(=O)(=O)NCc3ccco3)cc2)n1,3% (inactive)
15,c1ccc(-c2cnc(CSc3ncnc4sccc34)o2)cc1,0% (inactive)
16,Cc1ccc2cc(CN(CCN3CCCC3)C(=O)Nc3ccc(F)cc3)c(=O)[nH]c2c1C,0% (inactive)
17,CCn1c(SCC(=O)c2ccc(F)cc2)nnc1-c1ccoc1C,4% (inactive)
18,CCOC(=O)CSc1ncnc2c1cnn2-c1ccc(C)cc1,15% (inactive)
19,COc1ccccc1C(=O)Nc1ccc(N2CCN(Cc3ccccc3)CC2)cc1,0% (inactive)
20,COC(=O)c1ccccc1NC(=O)C1CCN(S(=O)(=O)c2cc(C)ccc2OC)CC1,0% (inactive)

row,SMILES,inhibition
1,Cc1cc(C)n(-c2ccc(C(=O)Oc3ccc4c(c3)OCO4)cc2)n1,1% (inactive)
2,CC(=O)Nc1c(O)[nH]c2ccccc12,0% (inactive)
3,CCOC(=O)c1[nH]nc(N)c1NC(=O)c1ccc(Cl)cc1Cl,0% (inactive)
4,COC(=O)CSc1nnc(-c2ccc(OC)cc2OC)o1,0% (inactive)
5,CCOC(=O)N1CCN(C(=O)c2cnn(-c3ccccc3)c2NC(=O)c2ccccc2F)CC1,0% (inactive)
6,O=C(Nc1ccccc1N1CCCCC1)c1ncoc1-c1ccc(F)cc1,1% (inactive)
7,CC(C)COC(=O)C1[C@H]2C(=O)N(Cc3cccs3)C[C@]23C=C[C@H]1O3 (stereo not given in full),1% (inactive)
8,COc1cccc(-n2c(CNc3ccc(F)cc3)nnc2SCC(N)=O)c1,0% (inactive)
9,COc1ccc(C(c2sc3nc(C)nn3c2O)N2CCCCC2)cc1 (stereo not given),0% (inactive)
10,CN(Cc1ccco1)C(=O)Cn1c(=O)oc2cc(S(=O)(=O)NCc3ccccc3)ccc21,0% (inactive)
11,O=C1CNCc2[nH]c3ccccc3c2N1c1ccccc1,0% (inactive)
12,O=c1c(F)cn(C2CCCO2)c(=O)n1Cc1c(F)cccc1Cl (stereo not given),0% (inactive)
13,c1ccc(Nc2ccccc2Nc2ccccn2)nc1,0% (inactive)
14,Cc1nc2sccn2c(=O)c1CCN1CCC(=C(c2ccccc2)c2ccc(F)cc2)CC1,3% (inactive)
15,CC1(C)CN=C(N2CCN(c3ncnc4sc5c(c34)CCCC5)CC2)S1,0% (inactive)
16,Cc1ccc(-c2cc(C(=O)N3CCCC3)no2)cc1,0% (inactive)
17,COc1cccc(NC(=O)N[C@@H](Cc2ccccc2)C(=O)O)c1,0% (inactive)
18,O=C(Nc1ccccc1C(F)(F)F)c1cc(S(=O)(=O)N2CCOCC2)ccc1F,0% (inactive)
19,CCOC(=O)c1cc(-c2ccc(N)cc2)sc1N,0% (inactive)
20,Cc1c(NC(=O)c2nn(C)c(=O)c3ccccc23)c(=O)n(-c2ccccc2)n1C,0% (inactive)
